Sampled rows, rich in hits. Any-hit rate of the full collection: about 19%.
uPA generation = qHTS for Inhibitors of Cell Surface uPA Generation; cell surface uPA generation assay, qHTS; Potency, µM (top dose mostly 38.3 µM), without a hit: top-dose activity change, negative = inhibition, most hits filed as inhibitors; hit rate 0.31% among 330,000; AID 540303, 2011; active = well fitted inhibition curve with a large enough effect; inconclusive = small, poorly fitted or top-dose-only effect; inactive = no such curve, though single readings can be large or run the other way; tested in mouse RAW 264.7 cells; note: potency is the fitted concentration of half-maximal effect; nearly all actives have a fitted effect of over 55% in size
IL-1B inflam inh = qHTS for Inhibitors of Inflammasome Signaling: IL-1-beta AlphaLISA Primary Screen. THP-1 LPS/ATP IL-1B secretion, AlphaLISA, 16 h; hits give low values. hit rate 4.7% among 360,000. activity change, % at 57.5 µM; in the data active = activity change below about -50%; inconclusive = mostly about -30% to -49%
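THP-1 cells pretreated 1 hr with compounds (up to 57.5 uM final), then stimulated with LPS (250 ng/mL final) plus ATP (1.25 mM final); secreted IL-1B measured by AlphaLISA after 16 hr, decreased signal indicating inhibition.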
DT40 TDP1 CPT = qHTS for Inhibitors of human tyrosyl-DNA phosphodiesterase 1 (TDP1): qHTS in cells in presence of CPT; chicken DT40 Tdp1-/-;hTDP1 cells + 20 nM CPT, ATP luminescence, 48 h; Potency, µM (doses to about 46.2 µM), for the others: at the top dose activity change, negative = growth inhibition, most hits filed as inhibitors; hit rate 12% among 420,000; note: potency is the fitted concentration of half-maximal effect; nearly all actives have a fitted effect of over 55% in size
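Cell growth measured by CellTiter-Glo luminescence after a minimum 48 h, 37 C compound exposure with 20 nM CPT in Tdp1-knockout DT40 cells stably expressing hTDP1, seeded 400/well; qHTS titration format.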
HT1080 IDH1KD tx = qHTS for induction of synthetic lethality in tumor cells producing 2HG: qHTS for the HT-1080-IDH1KD cell line. HT-1080 IDH1 knockdown viability, ATP luminescence, 48 h. Potency, µM (top dose mostly 46.1 µM), for the others: at the highest dose activity, negative = toxicity, usual class: cytotoxic. hit rate 2% among 360,000;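 note: potency is the fitted concentration of half-maximal effect; 0% = DMSO wells and -100% = cell-free medium wells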
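Cytotoxicity counter-line: IDH1KD HT-1080, 48 h, CellTiter-Glo. Curves classed by r2, magnitude and activity.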
TDP1 cell noCPT = qHTS for Inhibitors of human tyrosyl-DNA phosphodiesterase 1 (TDP1): qHTS in cells in absence of CPT; hit rate 15% among 420,000; AID 686978, 2013; Potency, µM (highest dose often 46.2 µM), inactives show at the top dose activity change, negative = growth inhibition, usual class: inhibitors; DT40 Tdp1-/- hTDP1 cells, no CPT, ATP luminescence, 48 h; note: potency is the fitted concentration of half-maximal effect; nearly all actives have a fitted effect of over 55% in size
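No-CPT arm: Tdp1-/-;hTDP1 DT40 cells (400/well) plus compounds, incubated ≥48 hr at 37 °C. Readout CellTiter-Glo luminescence.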
HT1080-NT tox = qHTS for induction of synthetic lethality in tumor cells producing 2HG: qHTS for the HT-1080-NT fibrosarcoma cell line; HT-1080-NT fibrosarcoma viability, CellTiter-Glo ATP luminescence, 48 h; Potency, µM (series often up to 46.1 µM), for the others: top-dose activity, negative = less viability, hits mostly cytotoxic; hit rate 1.6% among 360,000; AID 686970, 2013;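 note: NT is the 2HG producing partner of a matched IDH1 knockdown line; potency is the fitted concentration of half-maximal effect; 0% = DMSO-treated cells and -100% = media-only wells without cells; nearly all actives have a fitted effect of over 55% in size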
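HT-1080-NT; 750 cells/well; 5% FBS RPMI; 48 h compound, 37 degrees C; CellTiter-Glo luminescence; curve fitting and curve-class assignment.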
* = called active by the depositor; [ ] = remark or other dose. Unless noted, calls come from the whole dose curve; as a rule, active = well fitted curve in the direction sought with a large enough effect; inconclusive = small, poorly fitted or top-dose-only effect, or another doubt; inactive = no such curve, though single readings can be large; an effect the other way counts as inactive or inconclusive. Unless noted, % is set by controls: 0 for no effect and ±100 for the full control effect.

What do the screens show for `CC(C)NC(=O)N(C)C[C@H]1Oc2ccc(NC(=O)Nc3ccccc3)cc2C(=O)N([C@@H](C)CO)C[C@@H]1C`?
uPA generation: 20%; IL-1B inflam inh: 7; DT40 TDP1 CPT: 3%; HT1080 IDH1KD tx: 12%; TDP1 cell noCPT: 6%; HT1080-NT tox: 8%

Results for O=C(Nc1ccc(NC(=O)N2CCN(c3ccccc3O)CC2)cc1)N1CCN(c2ccccc2O)CC1 ?
uPA generation: -6%; IL-1B inflam inh: -15; DT40 TDP1 CPT: inconclusive; HT1080 IDH1KD tx: -12%; TDP1 cell noCPT: 26µM*; HT1080-NT tox: -15%

How did COc1ccc(Nc2cc(C(=O)NCc3cccs3)c3ccccc3n2)cc1 do in these assays?
DT40 TDP1 CPT: 2%; TDP1 cell noCPT: -14%

How did CC(=O)c1ccc(NC(=O)CNc2cc(S(=O)(=O)N3CCOCC3)ccc2N2CCCC2)cc1 do in these assays?
uPA generation: -15%; IL-1B inflam inh: -17; DT40 TDP1 CPT: 16µM*; HT1080 IDH1KD tx: 5%; TDP1 cell noCPT: 26µM*; HT1080-NT tox: -10%

What do the screens show for `Cc1snc(S(=O)(=O)/C(C#N)=N/Nc2cccc(C(F)(F)F)c2)c1C#N`?
uPA generation: 5%; IL-1B inflam inh: -3; DT40 TDP1 CPT: 16µM*; HT1080 IDH1KD tx: -17%; TDP1 cell noCPT: inconclusive; HT1080-NT tox: 1%

Results for COc1ccc(OC2C(=O)N(Cc3ccc(F)cc3)C2c2cc(OC)c(OC)c(OC)c2)cc1 (centres undefined) ?
uPA generation: -3%; IL-1B inflam inh: -17; DT40 TDP1 CPT: inconclusive; HT1080 IDH1KD tx: -2%; TDP1 cell noCPT: 23µM*; HT1080-NT tox: -7%

How did CC(C)CN1CCN(Cc2cccn2-c2ccc(Cl)cn2)CC1CCO (centres undefined) do in these assays?
uPA generation: -12%; IL-1B inflam inh: -7; DT40 TDP1 CPT: -7%; HT1080 IDH1KD tx: -6%; TDP1 cell noCPT: inconclusive; HT1080-NT tox: -4%

Results for CCCCCCn1c(=O)n2n(c1=O)C[C@]1(OC(=O)NCc3ccccc3F)CN(S(=O)(=O)c3ccc(C)cc3)C[C@]1(O)C2 ?
IL-1B inflam inh: -12; DT40 TDP1 CPT: inconclusive; HT1080 IDH1KD tx: inconclusive; TDP1 cell noCPT: 15µM*; HT1080-NT tox: inconclusive

Results for Cc1ccc2cc(/C=N/NC(=O)CN3CCCCC3)c(Cl)nc2c1 ?
uPA generation: 1%; IL-1B inflam inh: -7; DT40 TDP1 CPT: inconclusive; HT1080 IDH1KD tx: 0%; TDP1 cell noCPT: inconclusive; HT1080-NT tox: 19%

What do the screens show for `CC1CCCN(CCOCCOc2ccc(Cl)cc2Br)C1` (centres undefined)?
IL-1B inflam inh: inconclusive; DT40 TDP1 CPT: inconclusive; HT1080 IDH1KD tx: 11µM*; TDP1 cell noCPT: 18µM*; HT1080-NT tox: 22µM*

How did Oc1ccc(Cl)cc1C1C=C(c2ccc3c(c2)OCO3)NC(c2ccc(Br)cc2)N1 (centres undefined) do in these assays?
DT40 TDP1 CPT: 16µM*; TDP1 cell noCPT: inconclusive

How did COc1ccc(N=C2SCC(=O)N2C)cc1 do in these assays?
IL-1B inflam inh: -27; DT40 TDP1 CPT: -10%; HT1080 IDH1KD tx: 4%; TDP1 cell noCPT: 4%; HT1080-NT tox: 1%

Results for COc1ccccc1C1NC(c2ccc3c(c2)OCO3)=CC(c2cc(Cl)ccc2O)N1 (centres undefined) ?
DT40 TDP1 CPT: 7.9µM*; TDP1 cell noCPT: 4µM*

What do the screens show for `CCc1ccc(-c2cc(C)no2)cc1S(=O)(=O)N1CCN(c2cccc(C)c2C)CC1`?
uPA generation: -11%; IL-1B inflam inh: 36; DT40 TDP1 CPT: 23µM*; HT1080 IDH1KD tx: 0%; TDP1 cell noCPT: inconclusive; HT1080-NT tox: 5%

How did Cc1cccc(NC(=O)CNC(=O)CN2C(=O)NC3(CCc4ccccc43)C2=O)c1C (centres undefined) do in these assays?
uPA generation: 7%; IL-1B inflam inh: -6; DT40 TDP1 CPT: 0%; HT1080 IDH1KD tx: -1%; TDP1 cell noCPT: -6%; HT1080-NT tox: -2%

How did CCOC(=O)C1CCCCN1C(=O)c1cc2ccc(OC)cc2c2cc(OC)c(OC)cc12 (centres undefined) do in these assays?
uPA generation: -4%; IL-1B inflam inh: 21; DT40 TDP1 CPT: inconclusive; HT1080 IDH1KD tx: -6%; TDP1 cell noCPT: 18µM*; HT1080-NT tox: -18%

Results for Cc1ccccc1CN1CCN(c2nc3ccccc3s2)CC1 ?
uPA generation: -17%; IL-1B inflam inh: 18; DT40 TDP1 CPT: 18µM*; HT1080 IDH1KD tx: -8%; TDP1 cell noCPT: -15%; HT1080-NT tox: -3%

Results for COc1ccc(/C=C(/NC(=O)c2ccc([N+](=O)[O-])cc2)C(=O)NCCCN(C)C)cc1 ?
IL-1B inflam inh: -1; DT40 TDP1 CPT: 4%; HT1080 IDH1KD tx: 0%; TDP1 cell noCPT: -7%; HT1080-NT tox: 0%

How did CC(C)(C)[C@H]1COC(=O)CC/C=C\C[C@@H](CC(=O)N[C@H](CO)Cc2ccccc2)C(=O)N1 do in these assays?
uPA generation: 1%; IL-1B inflam inh: 31; DT40 TDP1 CPT: -3%; HT1080 IDH1KD tx: 0%; TDP1 cell noCPT: -2%; HT1080-NT tox: -5%

What do the screens show for `CC(=O)N1CCc2c(sc3c2c(=O)n(-c2ccccc2Cl)c(=O)n3C)C1`?
DT40 TDP1 CPT: 12%; TDP1 cell noCPT: 18%

Results for O=C(NCCSCc1ccccc1Cl)C1CCN(S(=O)(=O)Cc2ccccc2)CC1 ?
DT40 TDP1 CPT: 5%; TDP1 cell noCPT: inconclusive

What do the screens show for `Cc1scc(-c2n[nH]c(=S)n2Cc2ccccc2)c1C`?
uPA generation: 13%; IL-1B inflam inh: 26; DT40 TDP1 CPT: -23%; HT1080 IDH1KD tx: 0%; TDP1 cell noCPT: -5%; HT1080-NT tox: 0%

Results for Cc1ccc(-c2csc(NCCn3c(-c4ccncc4)nc4ccccc43)n2)cc1 ?
uPA generation: -22%; IL-1B inflam inh: 6; DT40 TDP1 CPT: inconclusive; HT1080 IDH1KD tx: -7%; TDP1 cell noCPT: 23µM*; HT1080-NT tox: -2%
